DRD3 antagonist – blocks the human D3 dopamine receptor | max response, negative = inhibition, % | 360,000 compounds, 2.5% hits | P35462 | D3R cells, DiscoveRx beta-arrestin luminescence, antagonist mode; stronger effect = lower value; in the data active = max response below about -50%; inconclusive = no clear call, values can overlap the other calls; also: % is scaled to controls: 0 for no effect and ±100 for the full control effect
Target sequence (P35462 whole entry, looked up): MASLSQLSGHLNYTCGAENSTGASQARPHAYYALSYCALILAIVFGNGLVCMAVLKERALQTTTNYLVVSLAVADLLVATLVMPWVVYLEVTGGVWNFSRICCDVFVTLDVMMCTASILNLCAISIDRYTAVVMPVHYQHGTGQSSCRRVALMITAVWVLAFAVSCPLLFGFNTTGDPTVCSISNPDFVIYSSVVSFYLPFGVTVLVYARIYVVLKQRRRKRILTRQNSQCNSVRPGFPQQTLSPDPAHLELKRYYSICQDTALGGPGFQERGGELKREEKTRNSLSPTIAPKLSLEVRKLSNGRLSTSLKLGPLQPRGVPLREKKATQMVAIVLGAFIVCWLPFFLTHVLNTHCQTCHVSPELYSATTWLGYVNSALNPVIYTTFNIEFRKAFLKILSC
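Cells expressing the human receptor were seeded at 1500 cells/well, incubated overnight at 37 degrees C in 5% CO2, then exposed to library compounds with dopamine controls for 90 minutes at 37 degrees C before luminescent detection.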
KB-V1 cytotox – kills drug-selected multidrug resistant KB-V1 cells | Potency, µM (series often up to 46.1 µM), most hits filed as cytotoxic | KB-V1 MDR cells viability, CellTiter-Glo, 72 h | 400,000 compounds, 3.4% hits | AID 1347076; also: potency is read from the fitted curve at half-maximal effect; % is scaled to controls: 0 for no effect and ±100 for the full control effect; nearly all actives have a fitted effect of over 60% in size
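Following 72 h at 37 degrees C with compound, KB-V1 cell viability was read by CellTiter-Glo luminescence, medium being phenol-red-free DMEM plus 10% FBS; concentration-response parameters came from normalized, curve-fitted qHTS data.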
MCF10A rerep – inducers of DNA re-replication in MCF 10A breast cells; 350,000 compounds, 2.9% hits; MCF 10A DNA re-replication, Hoechst nuclear intensity, 48 h; Potency, µM (top dose mostly 46.1 µM), for the others: at the highest dose activity, positive = re-replication, most hits filed as activators; also: potency is read from the fitted curve at half-maximal effect; % of control where 0% means no effect; nearly all actives have a fitted effect of over 50% in size
SW480 rereplic – DNA re-replication induction in SW480 cells. 340,000 compounds, 1.8% hits. Potency, µM (doses to about 46.1 µM), for inactives: at the top dose re-replication activation, hits mostly activators. SW480 DNA re-replication, Hoechst DNA content imaging, 48 h; also: potency is read from the fitted curve at half-maximal effect; % of control where 0% means no effect; nearly all actives have a fitted effect of over 55% in size
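Readout is total intensity of Hoechst-stained nuclei, excited at 405 nm and collected at 500-530 nm. Compound treatment lasted 48 hr at 37 C in 5% CO2 before staining.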
KB-3-1 tox – KB-3-1 parental cell cytotoxicity | KB-3-1 viability, CellTiter-Glo ATP luminescence, 72 h | Potency, µM (highest dose often 46.1 µM), usual class: cytotoxic | 400,000 compounds, 1.4% hits | AID 1347075; also: potency is read from the fitted curve at half-maximal effect; % is scaled to controls: 0 for no effect and ±100 for the full control effect; nearly all actives have a fitted effect of over 60% in size
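72 h, 37 °C compound treatment of KB-3-1 parental cells; CellTiter-Glo added, 10 min, luminescence read. Data corrected against DMSO-only plates and normalized before curve fitting.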
DRD3 agonist – agonists of human D3 dopamine receptor. P35462. D3R DiscoveRx beta-arrestin cells, luminescence, 90 min. max activation, %. 410,000 compounds, 0.58% hits; in the data active = max activation above about 30%; also: 0% is about no effect
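Cells at 1500/well, incubated overnight, then treated with pinned compounds (dopamine as control) for 90 min at 37 degrees C. DiscoveRx reagent added for 30 - 60 minutes at room temperature; luminescence read.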
An asterisk follows results filed as active; i = inactive; ? = inconclusive; / = no result shown. Most compounds without a hit are left out; they make up all but 8.9% or so of the library. Unless noted, calls follow the shape of the dose curve; as a rule, active = well fitted curve in the direction sought with a large enough effect; inconclusive = small, poorly fitted or top-dose-only effect, or another doubt; inactive = no such curve, though single readings can be large; an effect the other way counts as inactive or inconclusive.

SMILES	DRD3 antagonist	KB-V1 cytotox	MCF10A rerep	SW480 rereplic	KB-3-1 tox	DRD3 agonist
CC1=C(C(=O)Nc2ccccc2)C(c2ccncc2)C(C#N)=C(SCC(=O)NC2CC2)N1 (centres undefined)	7	i	-6%	-3%	i	0
CN(C)c1ccc(C(CNS(=O)(=O)c2ccc(Cl)cc2)N2CCCC2)cc1 (centres undefined)	/	i	/	/	i	-19
COc1ccccc1Nc1nc(N)nc(CN2CCC(Cc3ccccc3)CC2)n1	-59*	?	6%	-1%	i	-4
CCOc1ccc(NC(=O)C2Cc3ccccc3N2C(=O)c2ccccc2)cc1 (centres undefined)	/	i	/	/	i	-1
C=CCn1c(Sc2ccccc2)nc2c1c(=O)[nH]c(=O)n2C	-2	2.3µM*	2%	-1%	7.3µM*	6
CCCCOc1ncnc2c1[nH]c1ccc(C)cc12	16	7.3µM*	-2%	-1%	?	23
CCCCN(CC(=O)NCc1ccc(Cl)cc1)S(=O)(=O)c1ccc2c(c1)OCCO2	8	12µM*	?	-2%	i	-1
CCN(CC)S(=O)(=O)c1cccc(NC(=O)c2ccc(-n3nc(C)cc3C)cc2)c1	17	2.9µM*	5%	-25%	?	3
CC(NC(=O)[C@H](Cc1c[nH]c2ccccc12)NC(=O)[C@@H]1Cc2ccccc2CN1)c1ccccc1 (some centres undefined)	2	i	13%	0%	i	-2
CC(=O)OC1[C@H](Oc2c(O)c(C)c3c4c2[C@@H](C)CC[C@@H]4[C@@H](C)C[C@@H]3C=C(C)C)OC[C@@H](O)[C@@H]1O (some centres undefined)	32	i	?	-9%	i	3
COc1ccc(C2NC(=O)c3sc4nc(C)c(C(C)=O)c(-c5ccc(Cl)cc5)c4c3N2)cc1 (centres undefined)	30	i	16µM*	?	i	4
CC(=O)c1cccc(-c2ccnc3c2CC(C(=O)NCCC(F)(F)F)O3)c1 (centres undefined)	12	?	/	/	7.3µM*	4
COc1ccc(C(CCNCc2ccc(N(C)C)cc2)c2ccccc2)cc1 (centres undefined)	-6	?	?	18µM*	i	-2
C=CCn1c(Sc2ncc([N+](=O)[O-])s2)n[nH]c1=O	-80*	i	29%	-5%	?	-36
Cc1[nH]n(C(N)=S)c(=O)c1N=Nc1ccc(S(=O)(=O)N2CCCC2)cc1	-78*	?	9%	-5%	?	5
COc1cccc(-c2cc(NC=O)c3ncc(-c4ccc(OC)c(OC)c4)n3c2)c1	54	15µM*	/	/	13µM*	1
CCOc1ccccc1/C=C/c1onc(C)c1S(=O)(=O)N1CCC(C(=O)N2CCCCCC2)CC1	-25	i	18µM*	-8%	?	-13
O=C(O)Cc1cccc(-c2cc(CCCCCCc3ccc(O[C@H]4O[C@H](CO)[C@@H](O)[C@H](O)[C@@H]4O)c(-c4cccc(CC(=O)O)c4)c3)ccc2O[C@H]2O[C@H](CO)[C@@H](O)[C@H](O)[C@@H]2O)c1	/	/	/	/	/	-18
Cc1ccc2c(c1Br)C(O)(CC(=O)c1ccc(F)cc1)C(=O)N2 (centres undefined)	/	i	/	/	i	4
CCn1cc(C(=O)O)c(=O)c2cc(F)c(N/N=C/c3ccccc3[N+](=O)[O-])cc21	2	13µM*	-3%	4%	i	-18
Cc1cc2oc(=O)cc(CN(C)Cc3cccc(F)c3)c2cc1C	4	i	7%	?	i	-1
Cc1cc(/C=C2\Cc3ccccc3C2=O)c(C)n1-c1ccccc1	17	i	21µM*	?	i	-9
CCc1ccccc1NC(=O)C(CCSC)NS(=O)(=O)c1ccc2c(c1)oc(=O)n2C (centres undefined)	/	?	/	/	i	-5
O=C(NC1CCCCC1)C(C1CC1)n1c(=O)c(-c2cc3ccccc3[nH]2)nc2ccccc21 (centres undefined)	17	23µM*	/	/	?	1
CCOc1ccc(CN2CCN(Cc3cc4c(cc3Cl)OCO4)CC2CCO)cc1 (centres undefined)	-64*	i	4%	?	i	-40
SMILES	DRD3 antagonist	KB-V1 cytotox	MCF10A rerep	SW480 rereplic	KB-3-1 tox	DRD3 agonist
COc1ccc(C(CNC(=O)c2oc3ccc(OC)cc3c2C)N2CCCC2)cc1 (centres undefined)	-19	i	0%	?	i	-28
COc1cc(C2c3c(oc4ccc(F)cc4c3=O)C(=O)N2c2nc(C)c(C)s2)cc(OC)c1OC (centres undefined)	/	i	/	/	i	-6
Clc1ccc(Nc2ccc(NCc3ccccc3)nn2)cc1	8	16µM*	?	16µM*	i	1
Cc1cc(C)n(-c2nc3cc(Cl)c(Cl)cc3nc2Nc2ccc(F)cc2C)n1	/	?	/	/	i	-7
Cc1cccc(N2CCN(C(=O)Nc3ccc(F)cc3)CC2C)c1 (centres undefined)	/	i	/	/	i	-1
O=C(NNC(=S)Nc1cccc(C(F)(F)F)c1)c1ccncc1	-5	i	/	/	i	8
COc1ccc(C(=O)Oc2ccc(F)cc2C(=O)/C=C/c2ccc(OC)c(OC)c2)cc1	19	?	0%	?	i	9
Cc1ccc(C(=O)Nc2ccccc2Cl)cc1	7	i	2%	-8%	i	2
CCc1ccc2c(c1)NC(c1ccc(F)cc1)=NC(c1ccncc1)=N2	/	i	/	/	i	-28
O=C(NC1CCCC1)C(c1ccsc1)N(Cc1ccccc1)C(=O)Cc1cccs1 (centres undefined)	-19	4.6µM*	20%	8%	i	3
Cc1ccc(NC(=O)c2ccccc2)cc1	-17	i	0%	3%	i	-5
CC(C)(C)NS(=O)(=O)c1ccc(CCC(=O)Nc2ccc3c(c2)OCCO3)cc1	8	16µM*	-8%	-5%	i	-4
Cc1ccc(C)c(N(C)C(=O)C2CCN(S(=O)(=O)c3cccc4nsnc34)CC2)c1	/	i	/	/	i	-12
C=CCn1c(N)c(C(=O)OC(C)CC)c2nc3ccccc3nc21 (centres undefined)	2	8.2µM*	-2%	-123%	i	5
Cc1cccc(C)c1NC(=O)Cn1c(=O)n(CCCS(=O)(=O)C2CCCCC2)c(=O)c2ccccc21	/	i	/	/	i	9
CCN(CC)CCN(C(=O)c1ccc2c(c1)CCCC2)c1nc2c(C)cccc2s1	-51*	i	?	4%	?	-20

Screening results as filed in PubChem.
